The nature of assay [1]: NCI Yeast Anticancer Drug Screen. Data for the rad50 strain (AID 155).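 Also: 0% = growth of vehicle-only cultures of the same strain.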 To be noted: S. cerevisiae rad50 strain growth inhibition, stronger effect = higher value. The method in brief:
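Readout: growth inhibition relative to vehicle-treated cultures. Compound exposure was carried out in a genetically defined yeast strain deficient in DNA damage repair.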

Assay [2] is described as follows: NCI Yeast Anticancer Drug Screen. Data for the mec2-1 strain (AID 157). As to conditions: S. cerevisiae mec2-1 strain, stronger effect = higher value. Summed up: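 Mutant yeast (mec2-1) grown with compound; growth inhibition relative to vehicle control reported.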
A short description of assay [3]: NCI Yeast Anticancer Drug Screen. Data for the sgs1 mgt1 strain (AID 161).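 Also: 0% = growth of cultures given vehicle only.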 To be noted: S. cerevisiae sgs1 mgt1 strain, stronger effect = higher value. The method in brief:
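Growth of a repair-deficient yeast mutant was monitored after compound treatment and expressed as inhibition relative to vehicle-treated cultures.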

Assay [4] in a line: NCI Yeast Anticancer Drug Screen. Data for the cln2 rad14 strain (AID 165).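 Also: 0% = growth equal to vehicle treated cultures.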 As to conditions: S. cerevisiae cln2 rad14 strain, stronger effect = higher value. The method in brief:
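Readout is yeast growth inhibition versus vehicle-treated controls, using a strain with cln2 and rad14 alterations exposed to compound.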

The nature of assay [5]: NCI Yeast Anticancer Drug Screen. Data for the bub3 strain (AID 167). As to conditions: S. cerevisiae bub3 mutant strain, stronger effect = higher value. The method in brief: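 Readout: yeast growth inhibition, expressed relative to vehicle-only wells. The test organism is a mutant strain from a panel with lesions in DNA repair or checkpoint genes.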
The nature of assay [6]: NCI Yeast Anticancer Drug Screen. Data for the mlh1 rad18 strain (AID 175). To be noted: S. cerevisiae mlh1 rad18 strain growth inhibition, stronger effect = higher value. The method in brief:
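Genetically defined yeast (DNA repair-deficient) exposed to compounds; growth inhibition determined relative to vehicle.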

Setting [7] is: at 5.0 µM (retest, dose inferred, filed as 0.5).
Setting [8] is: at 50.0 µM (retest, dose inferred, filed as 5.0).

Compounds without any hit were thinned out: in the full panel of roughly 79,000, 15% have a hit. Unmarked numbers belong to inactive results. Activity calls are given as the source filed them. Rule as the data show it: active = growth inhibition above about 70%; inactive = the rest.

In the case of `CC1=C(C(=O)Nc2ccccc2C)C(c2ccccc2F)C(C(=O)Nc2ccccc2C)=C(C)N1`, the growth inhibition in assay [1] (setting [7]) was 1%; in assay [1] (setting [8]), 6%; in assay [1] (at 50.0 µM), 29.6%; in assay [2] (setting [7]), 3%; in assay [2] (setting [8]) it was 8%; in assay [2] (at 50.0 µM) it was 41.9%. Further, the growth inhibition in assay [3] (setting [7]) is -2%; in assay [3] (setting [8]), 6%; in assay [3] (at 50.0 µM), 6.6%; in assay [4] (setting [7]) it was -2%; in assay [4] (setting [8]), -6%; in assay [4] (at 50.0 µM), -23.1%. Besides, the growth inhibition in assay [5] (setting [7]) is 1%; in assay [5] (setting [8]) it was 2%; in assay [5] (at 50.0 µM) it was 20.2%; in assay [6] (setting [7]) it was 1%; in assay [6] (setting [8]) it was 8%; in assay [6] (at 50.0 µM) it was 47.7%.

In the case of `S=C(S)NCCN1CCNCC1`, the growth inhibition in assay [1] (setting [7]) is 9%; in assay [1] (setting [8]) it was -14%; in assay [1] (at 50.0 µM), 36.8%; in assay [2] (setting [7]) it was -20%; in assay [2] (setting [8]) it was -10%; in assay [2] (at 50.0 µM) it was -38.1%. Further, the growth inhibition in assay [3] (setting [7]) was 0%; in assay [3] (setting [8]), -16%; in assay [3] (at 50.0 µM), -27.9%; in assay [4] (setting [7]) it was -3%; in assay [4] (setting [8]), 1%; in assay [4] (at 50.0 µM), 73.8% (active). The growth inhibition was -6% in assay [5] (setting [7]); -11% in assay [5] (setting [8]); -40.6% in assay [5] (at 50.0 µM); -4% in assay [6] (setting [7]); -1% in assay [6] (setting [8]); -10.3% in assay [6] (at 50.0 µM).

For the molecule `O=C(c1c(F)c(F)c(F)c(F)c1F)n1c(=S)n(C(=O)c2c(F)c(F)c(F)c(F)c2F)c2ccccc21`, the growth inhibition in assay [1] (setting [7]) is 11%; in assay [1] (setting [8]), 96% (active); in assay [1] (at 50.0 µM), 42%; in assay [2] (setting [7]), 19%; in assay [2] (setting [8]), 90% (active); in assay [2] (at 50.0 µM) it was 71.4% (active). Besides, the growth inhibition in assay [3] (setting [7]) is 14%; in assay [3] (setting [8]), 93% (active); in assay [3] (at 50.0 µM), 62.3%; in assay [4] (setting [7]), -2%; in assay [4] (setting [8]) it was 53%; in assay [4] (at 50.0 µM) it was 8.45%. For the same molecule, the growth inhibition in assay [5] (setting [7]) is 2%; in assay [5] (setting [8]) it was 91% (active); in assay [5] (at 50.0 µM) it was 49.1%; in assay [6] (setting [7]), 29%; in assay [6] (setting [8]), 95% (active); in assay [6] (at 50.0 µM), 86.1% (active).

Take `Nc1nc(-c2ccc(Cl)cc2)cs1`: the growth inhibition in assay [1] (setting [7]) is -20%; in assay [1] (setting [8]) it was 94% (active); in assay [1] (at 50.0 µM), 98% (active); in assay [2] (setting [7]), 4%; in assay [2] (setting [8]), 91% (active); in assay [2] (at 50.0 µM) it was 97.4% (active). In addition, the growth inhibition in assay [3] (setting [7]) was 8%; in assay [3] (setting [8]), 91% (active); in assay [3] (at 50.0 µM), 98.2% (active); in assay [4] (setting [7]) it was -44%; in assay [4] (setting [8]) it was 92% (active); in assay [4] (at 50.0 µM) it was 97% (active). Besides, the growth inhibition is -29% in assay [5] (setting [7]); 90% (active) in assay [5] (setting [8]); 97.8% (active) in assay [5] (at 50.0 µM); -30% in assay [6] (setting [7]); 97% (active) in assay [6] (setting [8]); 97.7% (active) in assay [6] (at 50.0 µM).

Regarding `CCOC(=O)CCCCCN`, the growth inhibition in assay [1] (setting [7]) was 6%; in assay [1] (setting [8]), 8%; in assay [1] (at 50.0 µM), -4.55%; in assay [2] (setting [7]), 1%; in assay [2] (setting [8]), 2%; in assay [2] (at 50.0 µM), -7.75%. In addition, the growth inhibition was 1% in assay [3] (setting [7]); 7% in assay [3] (setting [8]); 34.1% in assay [3] (at 50.0 µM); 9% in assay [4] (setting [7]); -2% in assay [4] (setting [8]); -39.5% in assay [4] (at 50.0 µM). For the same molecule, the growth inhibition in assay [5] (setting [7]) was 2%; in assay [5] (setting [8]), -4%; in assay [5] (at 50.0 µM), 1.75%; in assay [6] (setting [7]), 5%; in assay [6] (setting [8]) it was 6%; in assay [6] (at 50.0 µM) it was -30.3%.

Take `Oc1c2c(c(O)c3ncccc13)C1C=CC2CC1` (stereo not given): the growth inhibition is -5% in assay [1] (setting [7]); 99% (active) in assay [1] (setting [8]); 97.7% (active) in assay [1] (at 50.0 µM); 0% in assay [2] (setting [7]); 99% (active) in assay [2] (setting [8]); 97.1% (active) in assay [2] (at 50.0 µM). Further, the growth inhibition in assay [3] (setting [7]) is -5%; in assay [3] (setting [8]), 98% (active); in assay [3] (at 50.0 µM), 99.3% (active); in assay [4] (setting [7]), -25%; in assay [4] (setting [8]) it was 98% (active); in assay [4] (at 50.0 µM) it was 84.8% (active). The growth inhibition in assay [5] (setting [7]) is 2%; in assay [5] (setting [8]), 99% (active); in assay [5] (at 50.0 µM), 97.7% (active); in assay [6] (setting [7]), -4%; in assay [6] (setting [8]), 99% (active); in assay [6] (at 50.0 µM), 98.3% (active).

For `Cc1cc(NCCCCCCCCCC[n+]2c(C)cc(N)c3ccccc32)c2ccccc2n1`, the growth inhibition is 71% (active) in assay [1] (setting [7]); 99% (active) in assay [1] (setting [8]); 89.8% (active) in assay [1] (at 50.0 µM); 94% (active) in assay [2] (setting [7]); 99% (active) in assay [2] (setting [8]); 92.2% (active) in assay [2] (at 50.0 µM). Also, the growth inhibition is 97% (active) in assay [3] (setting [7]); 99% (active) in assay [3] (setting [8]); 91.5% (active) in assay [3] (at 50.0 µM); 95% (active) in assay [4] (setting [7]); 99% (active) in assay [4] (setting [8]); 90% (active) in assay [4] (at 50.0 µM). Further, the growth inhibition in assay [5] (setting [7]) was 96% (active); in assay [5] (setting [8]), 99% (active); in assay [5] (at 50.0 µM), 90.9% (active); in assay [6] (setting [7]) it was 95% (active); in assay [6] (setting [8]) it was 99% (active); in assay [6] (at 50.0 µM), 90.6% (active).

Regarding `[N-]=[N+]=Nc1ccc(SN2C(=O)c3ccccc3C2=O)cc1`, the growth inhibition in assay [1] (setting [7]) is 29%; in assay [1] (setting [8]) it was 98% (active); in assay [1] (at 50.0 µM), 90.7% (active); in assay [2] (setting [7]) it was 23%; in assay [2] (setting [8]), 95% (active); in assay [2] (at 50.0 µM), 88.4% (active). Further, the growth inhibition in assay [3] (setting [7]) was 6%; in assay [3] (setting [8]) it was 98% (active); in assay [3] (at 50.0 µM), 92.5% (active); in assay [4] (setting [7]) it was 3%; in assay [4] (setting [8]), 67%; in assay [4] (at 50.0 µM) it was 63.1%. Moreover, the growth inhibition in assay [5] (setting [7]) was 1%; in assay [5] (setting [8]), 44%; in assay [5] (at 50.0 µM), 95.4% (active); in assay [6] (setting [7]), 10%; in assay [6] (setting [8]) it was 95% (active); in assay [6] (at 50.0 µM), 73.3% (active).

As for `COc1cc(C(c2cc3c(cc2O)OCO3)N2CCOCC2)ccc1O` (stereo not given), the growth inhibition in assay [1] (setting [7]) was 2%; in assay [1] (setting [8]) it was 25%; in assay [1] (at 50.0 µM), 44.8%; in assay [2] (setting [7]), -4%; in assay [2] (setting [8]) it was 46%; in assay [2] (at 50.0 µM), 57.5%. Moreover, the growth inhibition in assay [3] (setting [7]) was -2%; in assay [3] (setting [8]), 27%; in assay [3] (at 50.0 µM), 73% (active); in assay [4] (setting [7]) it was 1%; in assay [4] (setting [8]), 3%; in assay [4] (at 50.0 µM), 47.6%. Besides, the growth inhibition in assay [5] (setting [7]) was -4%; in assay [5] (setting [8]), 25%; in assay [5] (at 50.0 µM) it was 42.9%; in assay [6] (setting [7]), -5%; in assay [6] (setting [8]), 34%; in assay [6] (at 50.0 µM), 50.5%.

Take `S=C(Nc1ccc(Br)c(Cl)c1)SCc1ccc2c(c1)OCO2`: the growth inhibition in assay [1] (setting [7]) was 49%; in assay [1] (setting [8]) it was 97% (active); in assay [1] (at 50.0 µM), 88% (active); in assay [2] (setting [7]), 49%; in assay [2] (setting [8]) it was 98% (active); in assay [2] (at 50.0 µM), 88.9% (active). Moreover, the growth inhibition was 77% (active) in assay [3] (setting [7]); 98% (active) in assay [3] (setting [8]); 88.7% (active) in assay [3] (at 50.0 µM); 50% in assay [4] (setting [7]); 98% (active) in assay [4] (setting [8]); 86.1% (active) in assay [4] (at 50.0 µM). For the same molecule, the growth inhibition in assay [5] (setting [7]) was 76% (active); in assay [5] (setting [8]) it was 98% (active); in assay [5] (at 50.0 µM), 88.2% (active); in assay [6] (setting [7]), 44%; in assay [6] (setting [8]) it was 97% (active); in assay [6] (at 50.0 µM) it was 87.4% (active).

For the origin of these results see PubChem BioAssay (NCI).
